The values below come from PubChem BioAssay AID1347426 (Functional Genomics Laboratory (NCATS/FGL), 2020).

In all, about 31,000 sequences went through this assay and about 1,400 (4.5%) were called active. The entries come from a sample that favours actives as a whole. Unmarked numbers belong to inactive results.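 How the source made its calls: active means median seed-adjusted z-score above 1 or below -1; inactive means the rest.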

The nature of this test: Novel Modifiers of Survival Motor Neuron (SMN) Protein: Gene Identification via Genome-wide siRNA Screen.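 Further: luminescence tracks full-length SMN protein made from the SMN2 reporter.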 Conditions: HEK293T SMN2-luciferase reporter, siRNA knockdown, 72 h; actives lie on both sides. In a few lines:
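HEK293T cells stably expressing an SMN2 splicing/cDNA-luciferase reporter were reverse-transfected with a druggable-genome siRNA library and read by luminescence at 72 hours; hits defined by MAD score above 1.0 or below -1.0.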
In general terms: In a reporter assay the amount or activity of a reporter protein is the signal.
With GGAUAGUGAGGAUAAGGAATT against PPP1R15A, the median seed-adjusted z-score is 0.539. Consider GGUGUUUGAUUGUGAGAAUTT against UBE2G1, for which the median seed-adjusted z-score is 0.174. The figure for GGAUCACGCAGCUCAAGAUTT against TBX1 is -0.744; for GCAAGUCCCGCAAAAAGAATT against NEIL1 it is -0.168. For the sequence GGAGAAAGAAUGACGAGAATT against TGFBR2, the median seed-adjusted z-score is 0.8.

In the case of GAGACCUAACUGUACGUGATT against TSG101, the median seed-adjusted z-score is 1.48 (active).

Consider GACUCCUACAUGUCCAUUATT against DNM3, for which the median seed-adjusted z-score was 0.

Consider CGAGGACACCCUUAGCAGUTT against ADRA1B, for which the median seed-adjusted z-score was -0.472.

As for CAAUGUCCAGGGUAUCAUUTT against HAO2, the median seed-adjusted z-score is 0.039.

On to GGGUUGGUUUGGGCCUGAATT against SOX12, for which the median seed-adjusted z-score is 0.478. ACAUCUCACGGAUCCUUAATT against PAX4: the median seed-adjusted z-score was 0.0811. With AGAAUUCUUCGAUCACAAATT against KCNMB3 the figure was 0.513; with CAAUCCAACUAGUAGUUCATT against SP4, -0.088. With CAGUUGUCCUUGUGGAUAATT against TTF1 the figure was 1.76 (active); with CAGUCUACAGCUUCAACAATT against ZNF207, -3.1 (active). Take GUGCGAAAGAGAAUCUUAATT against SPIRE1: the median seed-adjusted z-score was 0.336. The figure for GGCUUUUUGCUACAGAUGATT against OSGEP is 0.0178; for CAUCAUCUCUGGAACUCUUTT against ALAS2 it is -0.142; for GGAUUUUGCCUUAGCGGUATT against OSBPL8 it is 0.231.

CGAUUGCCCAUCAUCCUGATT against HAO2: the median seed-adjusted z-score is 0.039. The figure for GUUCUGCCCUCAUACCCUUTT against IL9R is -1.33 (active); for GCACCAUAGACUUUCGGGATT against HPCA it is 0.12. The figure for GCCUACUGGUCAUUGAUCATT against GNMT is 0.0261; for GCAUGUUAUCGAAGGGUUUTT against PHC2 it is 0.177. The figure for UCACGUCACUACUUAAAAATT against ZNF644 is 0.389.

For GUAUGACCUAAAAACCGAATT against MTRR, the median seed-adjusted z-score was -0.381. CGAUAUCUUCACCACAUUATT against KCNJ6: the median seed-adjusted z-score was -1.6 (active). With GCAUAGACACCAUCAUCAATT against GCLC the figure was -0.21; with ACCACCAAAUGAAGAAUAATT against AKR7A3, 0.455. The figure for CCAUAAAUGCUACGAAUAUTT against EGFR is 0.263. In the case of CUUUCAUCUCUAAAACUGATT against LHX3, the median seed-adjusted z-score is 0.622. In the case of GCACCUUCCCAACCAUCAATT against GPX2, the median seed-adjusted z-score is -0.21.

As for GCAACACCGACGUAAAGAATT against ALOX5, the median seed-adjusted z-score was -0.201. The figure for CUGUUUACAUGACCUAUUUTT against MAFG is 0; for GCAGCUGCCGGAAAUGUUATT against KRT81 it is -0.0955; for GCUAGACCGACCCACCAUATT against FKBP6 it is -1.12 (active). As for GCUAGAACGGGAACGAAGATT against NEK10, the median seed-adjusted z-score is -0.0464. On to CCAUCUAUGAGGCGGGAAATT against MFI2, for which the median seed-adjusted z-score was 0.365.

For CAACCACACUAACGAGAUUTT against GLRX, the median seed-adjusted z-score was -0.0561. In the case of GGAAUAGAACAAUUGAAAATT against ZDHHC3, the median seed-adjusted z-score was 0.229.

Consider CAGAGGUUGUGACACGAAATT against PAK1, for which the median seed-adjusted z-score was -0.168. Take UGAUAUCGGCUACGUCAAATT against NAGK: the median seed-adjusted z-score is 0.446. With CAAAGGCGAUAACAUCUAUTT against UBE2E1 the figure was 0.888. With GGACCUUGUUAACAGUGGATT against APOBEC1, the median seed-adjusted z-score is -0.323. With GGAGUGCUAGAAUCUACUATT against HEPH, the median seed-adjusted z-score is -0.293. The figure for CUGCAAGACUUGGAGCUAATT against HDLBP is -1.18 (active); for CAUCAAAACUUGGAGAGCATT against FN3K it is -0.508. With GGUGCUACAUCCUAGAGAATT against SULF2 the figure was -0.109. For UCCUCUAAAAAUUACAGUATT against TUBB2A, the median seed-adjusted z-score was 1.03 (active). With GCAAGGCUAUUAUAGAUCATT against CTNNA3 the figure was 0.249. With CCAACUGUGUGGCAGAACGTT against FKBP9L, the median seed-adjusted z-score was 0.666.

For GGAGCAACAUUAUAGUCAATT against TGS1, the median seed-adjusted z-score was -0.564. Take CAACAACCCUUAUCGUAAATT against POLQ: the median seed-adjusted z-score was 0.203.

Consider GGUCAAUACACCUAAGAAATT against PRDX1, for which the median seed-adjusted z-score is 0.288. Take CGAGAUAACUACUGCCGAUTT against PCOLCE2: the median seed-adjusted z-score was -1.15 (active). As to UGAGUUCUUUAGGACCGAATT against MFAP3L, the median seed-adjusted z-score was 1.03 (active). In the case of GAUUGAUGGGUGUAAGAAATT against SMS, the median seed-adjusted z-score is 0.186. Take GGAACUCAUUAUACAAUGATT against CLCN3: the median seed-adjusted z-score was -0.0801. Take GGAUCAGUUUGACAGUUUUTT against RNPEP: the median seed-adjusted z-score was -0.236. With UGACCGAUGUCUUCCUUAUTT against RHOQ, the median seed-adjusted z-score is -0.328. With GGAGAGCAAUACAUCAUCATT against GLRX2, the median seed-adjusted z-score is -0.244. For the sequence CAACUUUCAGAUCAGUGAATT against ARD1A, the median seed-adjusted z-score was -1.05 (active). In the case of CAAUGAAUUUUUCCGAAGATT against ITGA10, the median seed-adjusted z-score was 0.378.

As to GCUUAUGCGUAGAUCCUUUTT against SMYD4, the median seed-adjusted z-score is 0.272. The figure for CUUUCGGUUUGAAGAAUAATT against ZC3H15 is 0.191; for CUCUGAACCAAAUCGUUUATT against DPP8 it is -0.0209; for GCCUCAUACCAUUCCAUAUTT against MEP1B it is 1.46 (active).

For the sequence CUAUUUCCCUGCCUUCGAATT against GSTA3, the median seed-adjusted z-score is 0.334.

As to GGAAGACCUUACACGGUUATT against EIF3E, the median seed-adjusted z-score is 0.549. With CAGUUCAUGUGGAUCAUCATT against GABARAPL2 the figure was 0.528; with CACUCGAAGCAGUUUGGAATT against SMS, 0.186. The figure for GCUCCUUGCUACCAUAGUATT against CCBP2 is -0.0896; for GGUUUUUCAAGUACGAAAATT against RPS6KB1 it is 1.4 (active); for GGAGGCAUUUGAAGUUCCATT against FARP1 it is -0.487. With CCUCGGAAGAGAUCACUAUTT against POU2F1 the figure was 0.317; with CCCUCUACCUCGUCCGAAUTT against SIRPA, -0.153; with CCAUUUGGAUAUCAAAGUATT against ILF2, -0.19. Regarding CUCUACCCGUGCUAUAUAATT against TIGD1, the median seed-adjusted z-score is 0.224. The figure for GCAGAACUGACAGUCGAUATT against DMTF1 is 0.396. In the case of CCCAAGACGUUCACCGUGATT against NF2, the median seed-adjusted z-score is -0.543. On to CACUGAGAAUGCAUCCAAATT against CYP4B1, for which the median seed-adjusted z-score is -0.663. With GCCGUGCUGAAGGCUCUAATT against KCNE3 the figure was -1.33 (active); with GGGCAACAGUUGAACACCATT against PDK4, -0.693. In the case of CCAACAAUUUAGUAGUUAUTT against TBP, the median seed-adjusted z-score was -1.25 (active).

As for GGUUCUGCUUUAUUACCUUTT against HNRNPD, the median seed-adjusted z-score is 0.504. For the sequence GCUCUGAAUUCAGUGUUUATT against HTR3E, the median seed-adjusted z-score was -0.717.

Consider CCUUCAUUGAGGACCUGAATT against PTP4A3, for which the median seed-adjusted z-score was 0.354.

For CCGCUGAACCUGUUGAAGATT against SGMS2, the median seed-adjusted z-score is -0.492. CAUCACCUGUAGAACCUGATT against PIAS2: the median seed-adjusted z-score was -0.096. The figure for CCGCUUGACUAUGAGCUCATT against TTC7A is -0.303; for GCACCUCACCCAUCAAUGATT against RERE it is 0.129. Regarding GCAUCUCAAUAUCAACAAUTT against LINGO2, the median seed-adjusted z-score was 0.123.

Turning to CGAUAUAAGCUCCGAGAGATT against POLR2E, the median seed-adjusted z-score was -1.25 (active). With UGAUGGAAGUUGUCACUUATT against BLK the figure was -0.274; with CCUCAACUCGUGAAGAAGATT against GPRC5A, -0.56.

Regarding GGCUUCUACUGGUGUCUGATT against PIGR, the median seed-adjusted z-score was -0.35. The figure for CACUAAUGGAUAUUGCCUATT against BMI1 is 0; for GUACCUAAGUUGGAGCUGATT against TRPT1 it is -0.671; for UCUUCACCGUGUGCCUAGATT against CRAT it is -1.42 (active). For the sequence CCUUCAAUCACCGACCUUATT against SYNJ2, the median seed-adjusted z-score was 0.0202. With UCGAGCAACUUAUUCCAUATT against MED30 the figure was -2.06 (active); with CACUUACCAAGGAUACCAATT against PHC2, 0.177; with AUAAAUACCUCGGACAUUATT against EIF1AX, 0.878. On to GAGCAUCUUUGAUCGAGAATT against SPINK5, for which the median seed-adjusted z-score is 0.26.

Turning to GCACUUGUAUAAUCAGACUTT against MRLC2, the median seed-adjusted z-score is -0.492. With GAUUGAUAGAAGCACCCUATT against DCC, the median seed-adjusted z-score is 0.303. The figure for GGAAUUCCGUAAAAGCAUUTT against HOXC13 is -0.318; for CAAAUACGGUAAUGCUGUATT against COX7B it is -1.16 (active); for CCAUCUCCUCUGAAACGUATT against RREB1 it is -0.414.
